proKLK7 act: activates the human kallikrein-7 zymogen. AID 652039. P49862. purified proKLK7, EDANS-DABCYL substrate fluorescence; 100% is mature enzyme control, 0% vehicle. activation, % at 7 µM. hit rate 0.9% among 370,000;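 active means activation above the mean of all tested compounds plus 3 SD, computed per campaign excluding outliers beyond control limits, cut at about 13% in these data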
ADAM10 inh: ADAM10 inhibition, QFRET primary screen; AID 720582; recombinant ADAM10, EDANS/DABCYL FRET peptide cleavage, 3 h; hit rate 0.62% among 370,000; O14672; inhibition, % at 7 µM;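 active means inhibition above a per-campaign cutoff equal to the mean of compounds falling between control-based bounds plus 3 SD, cut at about 20% in these data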;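 further: 0% = DMSO wells while the 100% control is not disclosed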
Target sequence (O14672 214-748 limits assumed): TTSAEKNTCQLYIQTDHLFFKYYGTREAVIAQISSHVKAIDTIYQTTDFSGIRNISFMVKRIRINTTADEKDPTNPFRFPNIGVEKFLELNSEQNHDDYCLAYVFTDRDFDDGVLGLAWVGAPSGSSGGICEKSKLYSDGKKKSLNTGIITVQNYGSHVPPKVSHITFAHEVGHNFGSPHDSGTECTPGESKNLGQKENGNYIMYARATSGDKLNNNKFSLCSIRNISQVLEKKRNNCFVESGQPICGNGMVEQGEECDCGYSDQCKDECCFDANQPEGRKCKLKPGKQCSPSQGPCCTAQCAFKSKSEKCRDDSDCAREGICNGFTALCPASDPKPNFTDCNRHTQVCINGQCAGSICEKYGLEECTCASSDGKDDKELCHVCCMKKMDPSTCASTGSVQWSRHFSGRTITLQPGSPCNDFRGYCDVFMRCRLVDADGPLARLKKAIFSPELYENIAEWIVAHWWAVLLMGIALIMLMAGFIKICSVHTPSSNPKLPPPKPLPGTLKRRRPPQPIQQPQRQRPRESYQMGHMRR
ADAM17 inh: ADAM17 inhibition, QFRET primary screen; inhibition, % at 6.95 µM; hit rate 0.83% among 370,000; recombinant ADAM17, EDANS/DABCYL FRET peptide cleavage; P78536;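 active means inhibition above the mean of compounds lying between control limits plus 3 SD, set per campaign, cut at about 8.5% in these data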;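 further: 0% = DMSO-only wells as the low control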
AHR activator: activates the human aryl hydrocarbon receptor. AHR-responsive luciferase reporter cells, luminescence. activation, % at 5 µM. hit rate 2.5% among 320,000. P35869. AID 2796; in the data active means activation above about 47%;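 further: 0% = vehicle wells and 100% = reference agonist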
rCAG binder: molecules binding r(CAG) RNA repeats; inhibition, % at 3 µM; hit rate 1.3% among 370,000; r(CAG) RNA repeat, TO-PRO-1 dye displacement fluorescence;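 active means inhibition above the plate cutoff, the mean of all test compounds on that plate plus 3 SD, cut at about 35% in these data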;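 further: 0% = DMSO alone and 100% = 100 µM mitoxantrone as full dye displacement; higher means more dye released from RNA so lower well fluorescence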
GRIN3A LBD mod: NR3A (human) ligand-binding domain modulation | NR3A LBD differential scanning fluorimetry, Tm shift; 0% = protein alone, 100% = glycine-bound protein | Tm shift relative to glycine control, % at 25 µM | hit rate 2.5% among 340,000;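 active means melting temperature shift of at least 10% of the positive control shift, at one fixed dose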
AHR act cf: confirmation of human aryl hydrocarbon receptor activators; shares compounds with AHR activator; human cells, AHR-responsive luciferase reporter, luminescence; activation, % at 9 µM; hit rate 87% among 2,300; in the data active means activation above about 49%;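 further: HepG2 hepatoma cells carrying a DRE-driven firefly luciferase reporter; 0% = vehicle wells and 100% = reference agonist wells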
PXR counter: activates human PXR in AHR activator counter-screen; activation, % at 11.6 µM; cell-based PXR reporter, luciferase luminescence; hit rate 88% among 2,300; AID 434939; shares compounds with AHR activator; in the data active means activation above about 11%;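 further: human hepatoma DPX-2 cells expressing full-length human PXR; 0% = DMSO and 100% = reference agonist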
Starred values were filed as active, the others as inactive; i = inactive; . = no result given. Hits are enriched below; roughly 7% of the tested compounds scored in any of these assays.

SMILES	proKLK7 act	ADAM10 inh	ADAM17 inh	AHR activator	rCAG binder	GRIN3A LBD mod	AHR act cf	PXR counter
Cc1noc(C(=O)N2CCN(c3ccccc3)CC2)c1Cl	1	2	-1	6	-2	0	.	.
Cc1ccc(NCc2nc3ccccc3n2C)cc1C	-1	6	-6	103*	-8	0	127*	26*
O=C(Nc1ccc(Cl)c(Cl)c1)c1ccc(Cl)c(Cl)c1	1	8	1	168*	0	42*	159*	33*
Fc1ccccc1/C=N/n1cc(-c2ccccc2)[nH]c1=S	0	-28	-9	87*	6	2	112*	45*
O=C(COC(=O)Cn1cnc2ccccc21)Nc1cc2c(cc1Cl)C(=O)c1ccccc1C2=O	0	-4	-1	84*	22	-5	146*	27*
c1ccc2c(c1)CCN(c1nc3cc4c(cc3s1)OCO4)C2	-1	-4	-5	103*	8	2	45	35*
COc1ccc(/C=N/n2cc(-c3ccc(OC)cc3)nc2N)cc1	.	.	.	11	.	-8	.	.
C[C@@H]1CN([C@H](C)CO)C(=O)c2cc(NS(=O)(=O)c3ccccc3)ccc2O[C@@H](C)CCCCO[C@@H]1CN(C)Cc1ccc(Cl)c(Cl)c1	0	-1	-2	.	6	.	.	.
N/C(=N\OC(=O)c1ccc(Br)o1)c1ccccn1	0	-5	-1	79*	-1	2	29	22*
CCOC(=O)N[C@H](C(=O)N1CCC[C@H]1C(=O)NC1CCCC1)C1CCCCC1	1	1	-6	.	-1	.	.	.
CSc1ccccc1OCc1cc(C(=O)NCc2cccc(C)n2)no1	0	-7	2	46	0	-1	.	.
O=C1CCC(C(=O)N2CCN(c3cnccn3)CC2)CN1CCc1cccc(F)c1 (stereo not given)	0	-114	-30	8	-8	0	.	.
CSCc1c(C(=O)Nc2ccc(N3CCOCC3)cc2)oc2ccccc12	0	17	3	87*	1	-3	95*	13*
Cc1ccccc1-c1noc(CCC(=O)NCCc2ccccc2)n1	0	-1	8	1	-3	1	.	.
CC(C)[C@H](N)C(=O)N[C@H](C(=O)N1CCC2CCN(S(=O)(=O)c3ccccc3)CC21)C(C)C (stereo not given in full)	0	-2	-3	.	2	.	.	.
COC(=O)c1nc2nc(C)cc(C(F)(F)F)n2n1	0	2	0	1	0	-2	.	.
CCOC(=O)c1cc2c(=O)n3ccccc3nc2n(C(C)C)c1=NC(=O)c1c(-c2ccccc2Cl)noc1C	-8	-229	-63	-1	2	-3	.	.
COc1cc(F)ccc1-c1csc(C(O)c2ccc(F)c(F)c2)n1 (stereo not given)	0	12	6	.	2	.	.	.
COc1ccc2nc(C)cc(SCC(=O)N/N=C/c3ccc(O)c(O)c3)c2c1	0	-5	0	4	11	-11	.	.
Nc1c(Br)cc2oc(-c3ccccc3)nc2c1Br	0	-4	-4	84*	4	-2	134*	13*
c1cc(CSc2nnc(-c3ccc4c(c3)OCO4)o2)ccn1	0	3	-2	88*	1	1	52*	24*
O=C(CCN1CCOCC1)c1ccc(N2CCCCC2)cc1	0	0	-3	-9	-1	1	.	.
O=C(NCCc1ccccc1)OCc1cn(Cc2ccccc2C(F)(F)F)nn1	0	1	3	.	-2	.	.	.
CC1=C(C(=O)OC(C)C)C(c2cccnc2)C2=C(CC(C)(C)CC2=O)N1 (stereo not given)	7	i	-180	0	-5	9	.	.
Cc1c(C(=O)N/N=C/C(C)C)[nH]c2c([N+](=O)[O-])cccc12	0	4	-1	86*	10	-21	39	10*
SMILES	proKLK7 act	ADAM10 inh	ADAM17 inh	AHR activator	rCAG binder	GRIN3A LBD mod	AHR act cf	PXR counter
COC(=O)[C@@H](Cc1ccccc1)NC(=O)[C@H]1CCC(=O)N1C(=O)OCc1ccccc1	1	-12	0	0	-5	2	.	.
CN1CCN(C(=O)/C=C\c2ccc(Cl)cc2)CC1	0	1	-1	2	-3	-1	.	.
O=C1NC(=Nc2ccccc2)S/C1=C/c1cccs1	0	1	-2	116*	17	-4	120*	32*
CCOC(=O)NC(=O)c1cn(Nc2ccccc2)c(=O)[nH]c1=O	0	12	-3	-3	2	1	.	.
O=C(Nc1ccc(Cl)c(C(F)(F)F)c1)c1ccco1	0	2	0	82*	1	-4	1	6
CCN1CC(CN(C)Cc2nc(-c3ccc(C(F)(F)F)cc3)oc2C)CC1=O (stereo not given)	0	-2	0	116*	-7	0	99*	64*
Cc1ccc2c(c1)N=C(c1ccc(Cl)cc1)CO2	0	-2	-2	135*	2	-8	108*	31*
COc1ccc(NS(=O)(=O)c2cccc(NC(=O)C3=NN(c4ccccc4)C(=O)CC3)c2)cc1	1	5	0	15	10	5	.	.
O=C(Nc1cccc(Cl)c1)N1CCc2ccccc2C1	1	-3	-1	114*	-3	-1	118*	30*
COc1cc(OC)c(-c2nc3cnccc3n2C)cc1OC	0	-1	1	4	-2	2	.	.
COc1ccc(C)cc1S(=O)(=O)Nc1cccc(C)c1	0	-6	0	0	-2	-1	.	.
S=C(Nc1ccc(Cl)c(Cl)c1)Nc1nnc(-c2ccncc2)s1	.	-104	-35	.	.	.	.	.
Clc1nc(-c2ccccn2)nc2scc(-c3ccccc3)c12	-2	-46	-18	80*	-2	24*	59*	25*
O=C1NC(=O)/C(=C/c2ccccc2Cl)N1	0	3	1	1	-1	1	.	.
CC1=C(C(=O)N(C)C)CC(CC(=O)NCCCCc2ccccc2)C(=O)N1Cc1ccc(F)cc1 (stereo not given)	0	-7	-2	.	-4	.	.	.
Cc1ccc(-n2nnc(-c3ccnc4ccccc34)n2)cc1	0	1	-2	19	8	2	.	.
Cc1ccc(C(=O)N/N=C/c2ccc3c(c2)OCO3)o1	2	-25	-8	142*	2	4	98*	21*
CC(C)NS(=O)(=O)c1ccc(CCC(=O)Nc2cc(Cl)ccc2Oc2ccccc2)cc1	.	.	.	1	.	-2	.	.
CCOC(=O)N1CCC(NC(=O)c2cccn3c(=O)c4cc(Br)ccc4nc23)CC1	-3	-26	-18	90*	6	3	111*	18*
COc1ccc(-c2nc3ncccc3o2)cc1NC(=O)c1cccs1	0	-12	1	81*	8	-2	43	30*
